IMPase Li cell = IMPase inhibition in cells with lithium potentiation; CHO-M1 cells, IP1 TR-FRET (IP-One), carbachol + lithium; Potency, µM (series often up to 59.4 µM), inactives show at the highest dose activity, negative = IMPase inhibition, hits mostly inhibitors; 210,000 tested, 0.35% active; AID 1457;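 further: IP1 builds up when IMPase is blocked and the TR-FRET signal falls; potency means the concentration at half of the fitted maximal effect; plate controls were basal vehicle for no effect and high inhibitor control for full effect; nearly all actives have a fitted effect of over 50% in size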
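CHO-M1, 2000 cells/well, 16–30 h culture; cpd + low Li+, 30 min 37C; lysis with d2-IP1/Eu-anti-IP1 Ab, 10 min RT; TR-FRET 665/620 ratio and 620 channel; AC50 via Hill.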
PTAP TSG101 blk = blocks PTAP/TSG101 interaction to inhibit HIV-1 budding | Q99816 | Fluorescence polarization, FITC-PTAP peptide / Tsg101 binding | Potency, µM (series often up to 115 µM), for inactives: at the highest dose activity change, negative = inhibition, actives largely listed as inhibitors | 340,000 tested, under 10 active; active means well fitted inhibition curve with a large enough effect in the main read-out, with a control signal flat, not every such curve was filed as active; inconclusive means small, poorly fitted or top-dose-only effect, or effect the other way, or a change in a side signal; inactive means no such curve, though single readings can be large or run the other way; further: potency means the concentration at half of the fitted maximal effect; % of control where 0% means no effect
Target sequence (Q99816 whole entry, looked up): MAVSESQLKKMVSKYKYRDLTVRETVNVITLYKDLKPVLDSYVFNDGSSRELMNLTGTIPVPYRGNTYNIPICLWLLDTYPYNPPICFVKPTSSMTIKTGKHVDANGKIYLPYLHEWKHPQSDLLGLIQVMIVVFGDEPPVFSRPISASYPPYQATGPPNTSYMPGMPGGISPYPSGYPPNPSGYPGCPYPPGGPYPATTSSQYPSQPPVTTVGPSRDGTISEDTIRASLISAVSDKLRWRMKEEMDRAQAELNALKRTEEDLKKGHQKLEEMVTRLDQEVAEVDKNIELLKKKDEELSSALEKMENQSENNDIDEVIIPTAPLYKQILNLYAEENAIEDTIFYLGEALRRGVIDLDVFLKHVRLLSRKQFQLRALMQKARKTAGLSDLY
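Fluorescence polarization binding of Tsg101 binding domain (10 uM final) to FITC-labeled PTAP peptide (50 nM final) in HEPES pH 7.5 buffer with NaCl, Tween 20, EDTA, TCEP. Compounds added before peptide; binding 20 min at RT.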
CBFb RUNX1 block = blocks binding between human CBF-beta and RUNX1; Q01196+Q13951; AlphaScreen CBFb-His/RUNX1-biotin binding, biochemical; Potency, µM (titrated, usually from 59.8 µM), without a hit: top-dose activity, negative = inhibition, most hits filed as inhibitors; 230,000 tested, under 10 active; AID 1477; further: % of control where 0% means no effect
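Room-temperature protein-protein interaction test with 30 nM each of His-tagged CBF-beta and biotinylated RUNX1, 15 min with compound, then 90 min with nickel plus streptavidin beads. Signal read in AlphaScreen mode.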
AT treatment = candidate therapy for ataxia-telangiectasia | F2112 A-T fibroblasts, KAP-1 phosphorylation AlphaLISA; neocarzinostatin DNA damage 30 min before lysis | Potency, µM (series often up to 57.5 µM), inactives show top-dose activation, hits mostly activators | 320,000 tested, 0.19% active | AID 485349; further: potency means the concentration at half of the fitted maximal effect; % of control where 0% means no effect; nearly all actives have a fitted effect of over 45% in size
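ATM-like activity read as KAP-1 phosphorylation via AlphaLISA donor/acceptor antibody pairs after lysis and 6 hr at 25C. Cells were ATM-null patient fibroblasts (F2112, hTERT), dosed 60 min, then exposed to the DSB inducer NCS for 30 min.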
Active calls of the source: *; ? = inconclusive; nt = no result shown; [ ] = dose if it differs, or a comment. Compounds with a hit are over-represented: about 0.37% of the library has one in this group of screens. Unless noted, the call rests on the fitted dose curve; in most records, active means well fitted curve in the direction sought with a large enough effect; inconclusive means small, poorly fitted or top-dose-only effect, or another doubt; inactive means no such curve, though single readings can be large; an effect the other way counts as inactive or inconclusive.

SMILES	IMPase Li cell	PTAP TSG101 blk	CBFb RUNX1 block	AT treatment
Cc1ccc2cc(C#N)c(SCC(=O)NNC(=O)Cc3ccccc3)nc2c1	12.6µM*	-0.4%	-6.3%	12.0%
COc1ccc(CC(=O)Nc2ccc(-c3nnc(-c4ccccc4)o3)cc2)cc1OC	12.6µM*	nt	7.9%	16.9%
COc1ccc(C(=O)c2ccc(C)cc2)c(OC)c1OC	nt	-1.5%	nt	nt
CN(C)C=Nc1ccc(Cl)c(Cl)c1	nt	-2.5%	-0.4%	-2.6%
N#[N+]c1ccc(Nc2ccccc2)cc1	1.0%	nt	nt	nt
CN(C)C=Nc1ccc2nn(-c3ccccc3)nc2c1	12.6µM*	0.6%	4.0%	19.4%
COC(=O)c1ccc(C23CC4(C2)[C@H](CN(Cc2ccc(C(F)(F)F)cc2)[C@@H]4c2ccccc2)C3c2ccccc2)cc1 (stereo partly specified)	4.2%	1.1%	3.7%	39.8µM*
COc1ccc(/C=C2\SC(=O)N(CCNC(=O)Cc3coc4cc(C)ccc34)C2=O)cc1OC	5.8%	-2.7%	5.1%	2.7%
O=c1sc(N2CCN(c3ccc(F)cc3)CC2)nc2ccsc12	22.4µM*	0.4%	2.1%	9.1%
O=C(O)c1ccc(Cn2c(SCc3cc(=O)n4cc(Br)ccc4n3)nc3ccsc3c2=O)cc1	?	nt	8.5%	4.3%
O=C(CSc1ccc(-c2nc3ccccc3[nH]2)cn1)Nc1ccc2c(c1)OCCO2	8.91µM*	-4.7%	12.0%	-2.0%
CC(C)[C@H](NC(=O)N1CC(=O)Nc2ccccc21)C(=O)N[C@H](C(=O)O)c1ccccc1	nt	-5.3%	nt	5.4%
COc1cccc(/C=N/NC(=O)Cn2ccnc2C)c1	1.6%	-2.6%	5.7%	-5.8%
CC(=O)c1cccc(NC(=O)c2cccc(S(=O)(=O)N(C)C)c2)c1	13.9%[38.3 µM]	-2.2%	7.1%	-3.4%
CC(=O)c1c(C)[nH]c(C(=O)NCCc2cccc(C)c2)c1C	-10.9%[38.3 µM]	-8.9%	0.2%	-3.6%
c1ccc2c(c1)Oc1cccc3cccc-2c13	nt	3.1%	?	10µM*
Cc1ccccc1C(=O)Nc1nnc(CC(=O)N/N=C/c2ccco2)s1	nt	0.5%	-7.8%	15.8µM*
O=C(NCc1ccc(F)cc1)C1CCCN1C(=O)Nc1ccc(F)cc1 (stereo unspecified)	nt	-0.2%	nt	0.9%
COCCCN1C(=O)C(=O)/C(=C(/O)c2ccc(OCC(C)C)cc2)C1c1cccnc1 (stereo unspecified)	?	-3.3%	5.8%	-0.4%
NNc1nc2c(-c3cccc(C(F)(F)F)c3)nnn2c2ccccc12	nt	6.3%	nt	25.1µM*
CCCCNc1ccc2c3c(cccc13)C(=O)N(CCCC)C2=O	nt	?	?	28.2µM*
Cc1ccc(C(=O)Nc2nnc(-c3ccc(C(C)(C)C)cc3)s2)cc1	3.55µM*	-1.1%	2.5%	-1.9%
COc1ccc2sc(-c3ccc(N(C)C)cc3)c(C#CC(C)(C)O)c2c1	nt	-2.4%	nt	31.6µM*
COCCCN1C(=O)C(=O)/C(=C(/O)c2ccc(OC(C)C)cc2)C1c1cccnc1 (stereo unspecified)	11.2µM*	-0.5%	14.1%	0.7%
C=CCSc1nc2ccccc2n1C(=O)/C=C/c1cc(OC)c(OC)c(OC)c1	27.5%[38.3 µM]	-4.4%	2.7%	nt
CCOc1ccc2cc(C#N)c(SCC(=O)NC(C)CC)nc2c1 (stereo unspecified)	3.55µM*	nt	0.7%	-1.4%
COc1ccccc1C1CC(c2ccco2)=NN1c1ccccc1 (stereo unspecified)	-17.1%	0.0%	?	20µM*
CCN(CC)CCOC(=O)c1ccc(NC(=O)c2cccc(C)c2[N+](=O)[O-])cc1	16.5%	-3.6%	7.6%	-0.4%
O=c1c2[nH]c3ccc(Cl)cc3c2ncn1CCN1CCCCC1	16.5%[38.3 µM]	-5.8%	2.7%	28.2µM*
Cc1ccc(NC(=O)CCn2c(=O)[nH]c3ccsc3c2=O)cc1C	nt	-4.7%	nt	-1.9%

Screens deposited in PubChem BioAssay by National Center for Advancing Translational Sciences (NCATS).
